From PubChem BioAssay AID687014 (The Scripps Research Institute Molecular Screening Center, 2013)
Among all 370,000 compounds or so, about 6,800 (1.8%) were called active. The entries come from a sample that favours actives as a whole. Unmarked numbers belong to inactive results.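 How the source made its calls: active means activation above a cutoff set at the mean of all screened compounds plus 3 SD (cut at about 10% in these data); inactive means the rest.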

System: Nuclear hormone receptor DAF-12 (Heterodera glycines), GAL4 fusion
Test: H. glycines DAF-12 receptor agonists, primary screen, cell-based, luminescence, HEK293, GAL4 fusion, UAS-luciferase (AID 687014);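 further: 0% = DMSO wells and 100% = sodium butyrate wells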
Conditions: HEK293 GAL4-hgDAF12 UAS-luciferase reporter, agonist luminescence; at 6.8 µM; stronger effect = higher value; normalized to butyrate control

Row | SMILES | activation
1 | COc1ccc(/C=C2/CCCc3ccccc3C2=O)cc1 | 16.7% (active)
2 | CC(=O)Nc1ccc(NC(=O)c2ccc3c(c2)C(=O)N(c2ccccc2C)C3=O)cc1 | 0.55%
3 | O=C(NCc1ccccc1)[C@@H]1CCCN1C(=O)[C@H]1CCCN1C(=O)c1cccc(Cl)c1 | 2.12%
4 | COC(=O)C1CN(CCc2ccccc2)CCS(=O)(=O)N1Cc1cccc(Cl)c1 (centres undefined) | -0.51%
5 | COc1ccc(C(=O)/C=C/c2ccc(-c3ccccc3)cc2)cc1CSCC(=O)O | -3.73%
6 | CCCCn1nnnc1C(c1cc2ccccc2o1)N(C)Cc1ccc(Cl)c(Cl)c1 (centres undefined) | 4.88%
7 | Fc1cc(F)c2nc(N3CCOCC3)sc2c1 | 11.6% (active)
8 | COC(=O)c1cc2c(c3c4cc(F)ccc4n(S(=O)(=O)c4ccccc4)c13)C(=O)N(Cc1ccccc1OC)C2 | 0.57%
9 | CC1(c2ccc(Cl)cc2)NC(=O)N(CC(=O)c2ccc3c(c2)OCO3)C1=O (centres undefined) | -1.6%
10 | COc1ccc(CSc2nnc(-c3cccc(C)c3)n2C)cc1 | -0.32%
11 | CC(C)CNc1cccc2c1S(=O)(=O)N[C@H](CC(C)C)CO2 | 3.06%
12 | O=C(OCc1nnc(-c2ccccc2)o1)c1ccc2c(c1)C(=O)N(CCc1ccccc1)C2=O | -0.76%
13 | COc1ccc(N=C(C)c2sc3ccccc3c2O)cc1 | 13.8% (active)
14 | CCOc1ccc(S(=O)(=O)NCC2CCCO2)cc1 (centres undefined) | -0.13%
15 | COc1ccc(SSc2ccc(OC)cc2C(=O)O)c(C(=O)O)c1 | -1.26%
16 | CCOC(=O)CC(NC(=O)C1c2ccccc2Oc2ccccc21)c1ccc(C)cc1 (centres undefined) | -2.51%
17 | Cc1ccc(CSc2nnc(SCC(=O)NN=Cc3cc(Br)ccc3F)s2)cc1 | 6.25%
18 | COC(=O)C1=C(C)N(Cc2cccc(C(F)(F)F)c2)C(=NCc2ccccc2)NC1c1ccccc1C(F)(F)F (centres undefined) | -1.64%
19 | O=C(NCCS(=O)(=O)N1CCN(c2ccccc2F)CC1)c1ccc(Br)o1 | 0.09%
20 | CC(C)C[C@@H](NC(=O)[C@H]1CCCN1C(=O)Cc1ccccc1)C(N)=O | 1.33%

Row | SMILES | activation
21 | N#Cc1ccc(C2=CC(=O)C[C@H](c3ccc(Cl)cc3)C2)cc1 | -2.41%
22 | Cc1cc(NCCc2c[nH]c3ccccc23)ccc1Oc1cccnc1 | -6.96%
23 | NC(=O)c1ccccc1N=Cc1ccc2ccccc2c1 | 14.3% (active)
24 | CCc1ccc(CN2C(=O)c3ccccc3C2C(=O)NCC2CCCO2)cc1 (centres undefined) | 0.15%
25 | CCCC1(C(=O)OCC)NC(c2ccc(N(C)C)cc2)C2C(=O)N(c3ccc4c(c3)OCCO4)C(=O)C21 (centres undefined) | -2.1%
26 | Cc1ccc(Oc2nc3ccccc3n3c(C)nnc23)cc1 | 1.53%
27 | O=C(CSc1nc2ccccc2c(=O)n1Cc1ccc(F)cc1)NCC1CCCO1 (centres undefined) | 0.43%
28 | Cc1ccc(NC(=O)c2csc3c2CCCC3)cc1 | 23% (active)
29 | O=C(Nc1ccc(Br)cn1)c1ccc([N+](=O)[O-])cc1Cl | 11.7% (active)
30 | CCOc1cc(/C=N/O)ccc1OCc1ccccc1F | 1.1%
31 | Nc1nc2c(ncn2[C@@H]2O[C@H](C(=O)N[C@@H](Cc3ccccc3)C(=O)NCc3ccccc3)[C@@H](O)[C@H]2O)c(=O)[nH]1 | -2.72%
32 | CC(=O)Nc1cccc(C(=O)OCC(=O)NCc2cc(C)c(O)c(C)c2)c1 | 3.44%
33 | O=C(COC(=O)c1ccc(F)cc1)NCCCc1ccccc1 | -2.09%
34 | CC(=O)Oc1ccc2c(=O)oc(-c3ccc([N+](=O)[O-])cc3)nc2c1 | 0.03%
35 | COC(=O)[C@]12C[C@H](CC(=O)NCc3ccccc3)C(=O)N(CCc3ccc(OC)c(OC)c3)C1=C[C@H](C(C)(C)C)O[C@@H]2C | 0.98%
36 | CC1CCN(c2ccc(C(=O)O)cc2NS(=O)(=O)c2ccc(Br)s2)CC1 | -3.43%
37 | Cc1cccc(CN2CCN(C3CN(Cc4cn(Cc5cc(C)cc(C)c5)nn4)S(=O)(=O)C3)CC2)c1 (centres undefined) | -3.8%
38 | CNC(=O)c1sc(Nc2ccc(OCc3ccccc3)cc2)nc1C | -1.9%
39 | COC(=O)c1c(-c2ccc(OC)cc2)c2c(c3c4cc(OC)ccc4n(S(=O)(=O)c4ccc(F)cc4)c13)C(=O)N(C)C2 | -2.44%
40 | O=S1(=O)c2c(cccc2N2CCCC2)O[C@H](COCc2ccccc2)CN1C1CC1 | -1.8%

Row | SMILES | activation
41 | Cc1ccc(NC(=S)Nc2ncccc2C)c(C)c1 | 11.8% (active)
42 | Cc1cccc(OCC(=O)Nc2ccccc2F)c1 | 11.4% (active)
43 | CC(=O)c1ccc(NC(=O)CSC(=S)N2CCCC2)cc1 | 7.4%
44 | O=C(Nc1ccc(C2CC2(Cl)Cl)cc1)c1cccc([N+](=O)[O-])c1 (centres undefined) | 14.5% (active)
45 | Cc1cccc(NC(=S)NC(=O)c2ccc(Br)o2)c1 | 15.4% (active)
46 | Oc1ccc(/C=C/c2c(F)cccc2F)c2cccnc12 | -6.27%
47 | O=C(CCCCCN1C(=O)C2C3C=CC(C3)C2C1=O)Nc1ccccn1 (centres undefined) | 2.03%
48 | Cc1ccc(O)c(CCc2ccccc2)n1 | 1.33%
49 | Cn1c(SCC(=O)NC2CCCCC2)nnc1-c1cc2ccccc2o1 | 4.2%
50 | O=C(Nc1cccc(Cl)c1Cl)c1ccccc1NC(=O)C1CC=CCC1C(=O)O (centres undefined) | 5.07%
51 | CC(C)Cc1cc(C(=O)Nc2cc(Br)ccc2O)no1 | 6.04%
52 | S=C(NN=Cc1ccccn1)Nc1ccccn1 | 14.5% (active)
53 | Cc1ccc(OCc2nc3ccccc3n2C)cc1 | 13.2% (active)
54 | CC(=NNC(=S)N1CCCCCC1)c1ccccn1 | 2.43%
55 | O=C(Nc1ccc2c(c1)CCC2)c1ccc(Br)s1 | 19.2% (active)
56 | CC(C)N(Cc1nnc(-c2ccc(Cl)cc2)o1)C(=O)C1=COCCO1 | 0.6%
57 | CCSc1ccccc1C(=O)NCc1ccc(OC)cc1 | -1.12%
58 | Cc1ccccc1N1CCN(CCCN2C(=O)C3CCCCN3C2=O)CC1 (centres undefined) | 2.03%
59 | Cc1ccc(-n2c(SCC(=O)Nc3ccc(S(=O)(=O)Nc4nccs4)cc3)nnc2-c2cccnc2)cc1 | -1%
